In PubChem BioAssay (NCI):
Values joined by “and” are separate entries in the source; they are usually repeats but may differ in a detail not shown here. Equal values may be shown once. About 83,000 compounds went through this panel and 20% of them were active in at least one assay; those are over-represented in the sample as a whole.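 Activity criterion: percent growth below 10, measured after cells in 96-well plates were exposed to a single compound concentration for 48 hours.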 Active and inactive are the calls of the source.

Legend:
Experiment in all cases: NCI-60 one-dose screen, 48 h (100 = growth as untreated, 0 = no growth, -100 = all killed)
Conditions in all cases: 10 µM unless noted
[1] = test system: DU-145 prostate
[2] = test system: K-562 leukemia
[3] = test system: MALME-3M melanoma
[4] = test system: MDA-MB-231 breast
[5] = test system: RXF 393 renal
[6] = test system: SF-268 CNS
[7] = test system: SF-295 CNS
[8] = test system: SF-539 CNS
[9] = test system: UACC-257 melanoma
[10] = test system: M14 melanoma

SMILES: CCOc1ccc(Nc2c3ccccc3nc3ccccc23)cc1
- growth [1]: 104% (inactive) and 23.1% (inactive) and 35.2% (inactive)
- growth [2]: 81.3% (inactive) and 6.44% (active) and 3.81% (active)
- growth [3]: 99% (inactive) and 5.36% (active) and 13.2% (inactive)
- growth [4]: 94.2% (inactive) and 45.9% (inactive) and 48.4% (inactive)
- growth [5]: 83.7% (inactive) and -4.09% (active) and 10% (active)
- growth [6]: 108% (inactive) and 34.7% (inactive) and 45.7% (inactive)
- growth [7]: 65.7% (inactive) and 28.8% (inactive) and 17.1% (inactive)
- growth [8]: 94.5% (inactive) and 17.9% (inactive) and 11% (inactive)
- growth [9]: 96% (inactive) and 24.7% (inactive) and 44.7% (inactive)

SMILES: Cc1ccc(NCSc2ccc(Cl)cc2)cc1
- growth [1]: 93.2% (inactive) and 95.4% (inactive)
- growth [2]: 74.1% (inactive) and 80.2% (inactive)
- growth [3]: 115% (inactive) and 92.6% (inactive)
- growth [4]: 58.7% (inactive) and 59.7% (inactive)
- growth [5]: 100% (inactive) and 111% (inactive)
- growth [6]: 63.9% (inactive) and 57.2% (inactive)
- growth [7]: 85.8% (inactive)
- growth [8]: 65% (inactive) and 69.6% (inactive)
- growth [9]: 70.7% (inactive) and 86.5% (inactive)

SMILES: Nc1ccccc1Nc1ccccc1
- growth [1]: 100% (inactive) and 93.4% (inactive)
- growth [2]: 67.8% (inactive) and 85.5% (inactive)
- growth [3]: 117% (inactive) and 136% (inactive)
- growth [4]: 82.1% (inactive) and 71.7% (inactive)
- growth [5]: 122% (inactive) and 129% (inactive)
- growth [6]: 90.4% (inactive) and 77.8% (inactive)
- growth [7]: 98.4% (inactive)
- growth [8]: 94.8% (inactive) and 78.5% (inactive)
- growth [9]: 86.1% (inactive) and 115% (inactive)

SMILES: O=C1c2ccccc2C(=O)N1/N=C/c1ccc2c(c1)OCO2
- growth [1]: 116% (inactive)
- growth [2]: 99.8% (inactive)
- growth [3]: 110% (inactive)
- growth [4]: 87.2% (inactive)
- growth [5]: 107% (inactive)
- growth [6]: 103% (inactive)
- growth [7]: 129% (inactive)
- growth [8]: 101% (inactive)
- growth [9]: 99.7% (inactive)

SMILES: CCN(CC)CCCC(CNc1ccnc2cc(Cl)ccc12)c1ccc(Cl)cc1 (stereo not drawn)
- growth [1]: 34.5% (inactive) and 29.6% (inactive)
- growth [2]: -69% (active) and -71% (active)
- growth [3]: -91.3% (active) and -77.4% (active)
- growth [4]: -58.2% (active) and 38.7% (inactive)
- growth [5]: -64.7% (active) and 22.7% (inactive)
- growth [6]: -19.4% (active) and -34.3% (active)
- growth [7]: -69.7% (active) and -71.8% (active)
- growth [8]: -87.6% (active) and -92.2% (active)
- growth [9]: -67.8% (active) and -86.2% (active)

SMILES: Nc1ccccc1SC1CC(=O)N(c2cccc3ccccc23)C1=O (stereo not drawn)
- growth [1]: 111% (inactive)
- growth [2]: 90.2% (inactive)
- growth [3]: 101% (inactive)
- growth [4]: 91.9% (inactive)
- growth [5]: 93% (inactive)
- growth [6]: 98.1% (inactive)
- growth [7]: 94.7% (inactive)
- growth [8]: 95.6% (inactive)

SMILES: C/C(=N\NC(=O)c1ccncc1)c1ccccc1O
- growth [1]: 40.8% (inactive) and 45.2% (inactive)
- growth [2]: 35.6% (inactive) and 35.4% (inactive)
- growth [3]: 65.6% (inactive) and 53.4% (inactive)
- growth [4]: 34.9% (inactive) and 36.2% (inactive)
- growth [5]: 63.6% (inactive) and 75.4% (inactive)
- growth [6]: 37.1% (inactive) and 40.5% (inactive)
- growth [7]: 40.2% (inactive) and 39.3% (inactive)
- growth [8]: 52.9% (inactive) and 30.2% (inactive)
- growth [9]: 43.9% (inactive) and 25.1% (inactive)
- growth [10]: 27.5% (inactive) and 33.5% (inactive)

SMILES: CC(=O)Nc1ccc(O)cc1
- growth [1]: 103% (inactive) and 113% (inactive) and 118% (inactive)
- growth [2]: 107% (inactive) and 83.2% (inactive) and 106% (inactive)
- growth [3]: 100% (inactive) and 1.98% (active) and 142% (inactive)
- growth [4]: 101% (inactive) and 119% (inactive) and 92.4% (inactive)
- growth [5]: 108% (inactive) and 129% (inactive)
- growth [6]: 100% (inactive) and 106% (inactive) and 105% (inactive)
- growth [7]: 89.9% (inactive) and 94.1% (inactive) and 107% (inactive)
- growth [8]: 104% (inactive) and 95.4% (inactive) and 103% (inactive)
- growth [9]: 98.3% (inactive) and 155% (inactive) and 107% (inactive)
- growth [10]: 97.2% (inactive) and 123% (inactive) and 109% (inactive)

SMILES: COc1ccc2cc3[n+](cc2c1OC)CCc1cc2c(cc1-3)OCO2
- growth [1]: 92.5% (inactive) and 78.4% (inactive)
- growth [2]: 41.1% (inactive) and 40% (inactive)
- growth [3]: 31.6% (inactive) and 42% (inactive)
- growth [4]: 81.7% (inactive) and 87.5% (inactive)
- growth [5]: 89.1% (inactive) and 60.9% (inactive)
- growth [6]: 42.9% (inactive) and 40.7% (inactive)
- growth [7]: 19.3% (inactive) and 45.1% (inactive)
- growth [8]: 68.6% (inactive) and 82.9% (inactive)
- growth [9]: 48.1% (inactive) and 88.5% (inactive)
- growth [10]: 83.2% (inactive) and 110% (inactive)

SMILES: CC1=C(/C=C/C(C)=C/C=C/C(C)=C/C(=O)O)C(C)(C)CCC1
- growth [1]: 103% (inactive) and 83.3% (inactive)
- growth [2]: 108% (inactive) and 89.5% (inactive)
- growth [3]: 69.1% (inactive) and 35.6% (inactive) and 70.6% (inactive)
- growth [4]: 78.1% (inactive) and 82.2% (inactive) and 85.1% (inactive)
- growth [5]: 94.2% (inactive) and 89.6% (inactive) and 91.3% (inactive)
- growth [6]: 91.7% (inactive) and 92.9% (inactive) and 101% (inactive)
- growth [7]: 69.3% (inactive) and 88.1% (inactive) and 114% (inactive)
- growth [8]: 88.7% (inactive) and 62.2% (inactive) and 86.1% (inactive)
- growth [9]: 94.7% (inactive) and 82.5% (inactive) and 93.9% (inactive)
- growth [10]: 109% (inactive) and 95.3% (inactive) and 91.5% (inactive)

SMILES: NC(=S)NS(=O)(=O)c1ccc(N)cc1
- growth [1]: 125% (inactive)
- growth [2]: 103% (inactive)
- growth [3]: 96.6% (inactive)
- growth [4]: 117% (inactive)
- growth [5]: 101% (inactive)
- growth [6]: 107% (inactive)
- growth [7]: 94.7% (inactive)
- growth [8]: 98.7% (inactive)
- growth [9]: 101% (inactive)
- growth [10]: 106% (inactive)

SMILES: CN1C(=O)C(N=Nc2ccc([N+](=O)[O-])cc2)SC1=S (stereo not drawn)
- growth [1]: 90.7% (inactive) and 89.2% (inactive)
- growth [2]: 43.1% (inactive)
- growth [3]: 80.1% (inactive) and 99.9% (inactive)
- growth [4]: 76.7% (inactive) and 87% (inactive)
- growth [5]: 80% (inactive) and 94.2% (inactive)
- growth [6]: 65.2% (inactive) and 67.6% (inactive)
- growth [7]: 185% (inactive) and 46.3% (inactive)
- growth [8]: 67.2% (inactive) and 68.2% (inactive)
- growth [9]: 76.3% (inactive) and 84.2% (inactive)
- growth [10]: 59.6% (inactive) and 59.5% (inactive)

SMILES: Cn1c(=O)c2[nH]c(CCCCCCCCc3nc4ccccc4[nH]3)nc2n(C)c1=O
- growth [1]: 91.2% (inactive) and 82.7% (inactive)
- growth [2]: 30.9% (inactive)
- growth [3]: 71.9% (inactive)
- growth [4]: 77% (inactive) and 60.9% (inactive)
- growth [5]: 87.9% (inactive) and 101% (inactive)
- growth [6]: 83.5% (inactive) and 98.3% (inactive)
- growth [7]: 34.8% (inactive) and 35.9% (inactive)
- growth [8]: 78.2% (inactive) and 74.8% (inactive)
- growth [9]: 39.7% (inactive) and 72% (inactive)
- growth [10]: 80.7% (inactive) and 80.8% (inactive)

SMILES: COc1ccccc1/C=N\N=C(N/N=C/c1ccccc1OC)N/N=C/c1ccccc1OC
- growth [1]: 71.5% (inactive) and 53.4% (inactive)
- growth [2]: 34.1% (inactive) and 11.4% (inactive)
- growth [3]: 52.1% (inactive)
- growth [4]: 73.8% (inactive) and 51.3% (inactive)
- growth [5]: 94.5% (inactive) and 60.1% (inactive)
- growth [6]: 63.6% (inactive) and 25.6% (inactive)
- growth [7]: 52.1% (inactive)
- growth [8]: 83.7% (inactive) and 42.1% (inactive)
- growth [9]: 90.9% (inactive) and 31% (inactive)
- growth [10]: 59.9% (inactive) and 26.6% (inactive)

SMILES: CCOc1ccc2cc(-c3nn(CC4CCN(C)CC4)c4ncnc(N)c34)ccc2c1
- growth [1]: 102% (inactive) and 69.9% (inactive)
- growth [2]: 87.5% (inactive) and 2.73% (active)
- growth [3]: 69.7% (inactive) and -46.1% (active)
- growth [4]: 85% (inactive) and 11.1% (inactive)
- growth [5]: 46.8% (inactive) and -5.36% (active)
- growth [6]: 90% (inactive) and 48.6% (inactive)
- growth [7]: 96.9% (inactive) and 50.4% (inactive)
- growth [8]: 84.4% (inactive) and 16.7% (inactive)
- growth [9]: -67.9% (active)
- growth [10]: 98.4% (inactive) and -77.3% (active)

SMILES: O=C1OC(Oc2ccc(Br)cc2)(c2ccccc2)c2ccccc21 (stereo not drawn)
- growth [1]: 97.1% (inactive) and 84.1% (inactive)
- growth [2]: 70.1% (inactive)
- growth [3]: 89.5% (inactive)
- growth [4]: 86.4% (inactive) and 107% (inactive)
- growth [5]: 82.7% (inactive) and 82.3% (inactive)
- growth [6]: 91.7% (inactive) and 76% (inactive)
- growth [7]: 83.1% (inactive) and 82.3% (inactive)
- growth [8]: 104% (inactive) and 98.5% (inactive)
- growth [9]: 88.5% (inactive) and 90.9% (inactive)
- growth [10]: 96.4% (inactive) and 98.2% (inactive)

SMILES: O=C(O)CN(CCN(CC(=O)O)CC(=O)O)CCN(CC(=O)O)CC(=O)O
- growth [1]: -12.6% (active) and 114% (inactive) and 106% (inactive)
- growth [2]: 4.41% (active) and 114% (inactive) and 103% (inactive)
- growth [3]: -4.09% (active) and 112% (inactive) and 102% (inactive)
- growth [4]: 35.8% (inactive) and 100% (inactive) and 90.7% (inactive)
- growth [5]: -19.3% (active) and 108% (inactive) and 109% (inactive)
- growth [6]: 1.46% (active) and 114% (inactive) and 105% (inactive)
- growth [7]: -23.9% (active) and 112% (inactive) and 105% (inactive)
- growth [8]: -42.7% (active) and 104% (inactive)
- growth [9]: 0.783% (active) and 105% (inactive) and 102% (inactive)
- growth [10]: 18.2% (inactive) and 88.8% (inactive) and 102% (inactive)
